Results as given in PubChem BioAssay (EPA / NIEHS).
“And” between values parts separate entries of the source, which are not always exact repeats. Equal entries are not always repeated. More than one record can exist for a structure, and the calls need not agree. The source made the active and inactive calls. The calls were made as follows: active = hit-call score of the fitted dose curve at least 0.9, where 1 is the maximum; inactive = score below 0.9.

Experiments:
[1] = read-out: Urokinase-type plasminogen activator receptor (uPAR), PLAUR (gene 5329); assay: BSK_4H_uPAR: BioMAP Diversity Plus: 4H Assay for Urokinase-type plasminogen activator receptor (uPAR) Biomarker Activity (AID 2283030); details: primary human endothelial cells (HUVEC); actives raise or lower the signal
Procedure, shortened: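 Primary human umbilical vein endothelial cells were exposed to chemical for 24 h before cell-surface uPAR was quantified by ELISA. Activity was fitted bidirectionally against the DMSO negative control baseline.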

[2] = read-out: Vascular endothelial growth factor receptor 2 (Homo sapiens) (UniProt P35968); assay: BSK_4H_VEGFRII: BioMAP Diversity Plus: 4H Assay for Vascular endothelial growth factor receptor 2 (VEGFR2) Biomarker Activity (AID 2283031); details: primary human endothelial cells (HUVEC); actives raise or lower the signal;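 as to AC50: cell-surface VEGFR2 protein level quantified by ELISA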
Procedure, shortened: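 Primary human umbilical vein endothelial cells in the BioMAP 4H system were dosed with test chemical, and 24 h later VEGFRII was measured by ELISA. Activity was fitted bidirectionally against DMSO as negative control and baseline.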

[3] = read-out: Human Leukocyte Antigen - DR isotype (HLADR), HLA-DRA (gene 3122); assay: BSK_BE3C_HLADR: BioMAP Diversity Plus: BE3C Assay for Human Leukocyte Antigen - DR isotype (HLADR) Biomarker Activity (AID 2283032); details: primary human bronchial epithelial cells; actives raise or lower the signal
Procedure, shortened: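 Primary human bronchial epithelial cells (BE3C); 24 h chemical exposure; HLA-DR by ELISA; bidirectional curve fit vs DMSO baseline.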

[4] = read-out: Vascular cell adhesion molecule 1 (VCAM1), VCAM1 (gene 7412); assay: BSK_4H_VCAM1: BioMAP Diversity Plus: 4H Assay for Vascular cell adhesion molecule 1 (VCAM1) Biomarker Activity (AID 2283033); details: primary human endothelial cells (HUVEC); actives raise or lower the signal
Procedure, shortened: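 HUVEC, 24 h post-dose; VCAM-1 by ELISA. Bidirectional curve fit vs DMSO baseline. Parallel SRB total-protein stain (0.1% SRB after 10% TCA fixation, 560 nm) for cytotoxicity.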

[5] = read-out: Interferon-gamma inducible Protein 10 (IP10), CXCL10 (gene 3627); assay: BSK_BE3C_IP10: BioMAP Diversity Plus: BE3C Assay for Interferon-gamma inducible Protein 10 (IP10) Biomarker Activity (AID 2283034); details: primary human bronchial epithelial cells; actives raise or lower the signal
Procedure, shortened: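 ELISA readout of IP-10 in BE3C system: primary human bronchial epithelial cells, 24 h post-dosing; bidirectional curve fit vs DMSO baseline.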

[6] = read-out: Monokine induced gamma interferon (MIG), CXCL9 (gene 4283); assay: BSK_BE3C_MIG: BioMAP Diversity Plus: BE3C Assay for Monokine induced gamma interferon (MIG) Biomarker Activity (AID 2283035); details: primary human bronchial epithelial cells; actives raise or lower the signal
Procedure, shortened: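 ELISA quantified MIG after 24 h exposure of primary bronchial epithelial cultures, analysed in both directions relative to DMSO. Cytotoxicity tracked in parallel cultures by sulforhodamine B staining.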

[7] = read-out: Plasminogen activator inhibitor-1 (PAI1), SERPINE1 (gene 5054); assay: BSK_BE3C_PAI1: BioMAP Diversity Plus: BE3C Assay for Plasminogen activator inhibitor-1 (PAI1) Biomarker Activity (AID 2283037); details: primary human bronchial epithelial cells; actives raise or lower the signal
Procedure, shortened: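 ELISA read-out of PAI-1 from human bronchial epithelial primary cells, 24 h post-dosing; bidirectional curve fit vs DMSO baseline, gain or loss of signal scored.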

[8] = read-out: Urokinase-type plasminogen activator receptor (uPAR), PLAUR (gene 5329); assay: BSK_BE3C_uPAR: BioMAP Diversity Plus: BE3C Assay for Urokinase-type plasminogen activator receptor (uPAR) Biomarker Activity (AID 2283039); details: primary human bronchial epithelial cells; actives raise or lower the signal
Procedure, shortened: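 ELISA readout of uPAR on human lung primary bronchial epithelial cells, 24 h post-dosing. Bidirectional curve fit relative to DMSO vehicle baseline; gain or loss of signal both scored.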

[9] = read-out: Interleukin-6 (IL6), IL6 (gene 3569); assay: BSK_CASM3C_IL6: BioMAP Diversity Plus: CASM3C Assay for Interleukin-6 (IL6) Biomarker Activity for (AID 2283040); details: primary human coronary artery smooth muscle cells; actives raise or lower the signal
[10] = read-out: Tissue plasminogen activator (tPA), PLAT (gene 5327); assay: BSK_BE3C_tPA: BioMAP Diversity Plus: BE3C Assay for Tissue plasminogen activator (tPA) Biomarker Activity (AID 2283041); details: primary human bronchial epithelial cells; actives raise or lower the signal
Procedure, shortened: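 ELISA read-out of tPA on human primary bronchial epithelial cells, 24 h post-dosing; bidirectional fit vs DMSO negative control/baseline.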

[11] = read-out: Interleukin-8 (IL8), CXCL8 (gene 3576); assay: BSK_CASM3C_IL8: BioMAP Diversity Plus: CASM3C Assay for Interleukin-8 (IL8) Biomarker Activity (AID 2283042); details: primary human coronary artery smooth muscle cells; actives raise or lower the signal;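 also: IL-8 protein level quantified by ELISA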
[12] = read-out: Human Leukocyte Antigen - DR isotype (HLADR), HLA-DRA (gene 3122); assay: BSK_CASM3C_HLADR: BioMAP Diversity Plus: CASM3C Assay for Human Leukocyte Antigen - DR isotype (HLADR) Biomarker Activity (AID 2283043); details: primary human coronary artery smooth muscle cells; actives raise or lower the signal;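 also: cell-surface HLA-DR protein level quantified by ELISA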
[13] = read-out: Macrophage colony-stimulating factor (MCSF), CSF1 (gene 1435); assay: BSK_CASM3C_MCSF: BioMAP Diversity Plus: CASM3C Assay for Macrophage colony-stimulating factor (MCSF) Biomarker Activity (AID 2283044); details: primary human coronary artery smooth muscle cells; actives raise or lower the signal;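 also: M-CSF protein amount quantified by ELISA after 24 h exposure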
[14] = read-out: Low-density lipoprotein receptor (LDLR), LDLR (gene 3949); assay: BSK_CASM3C_LDLR: BioMAP Diversity Plus: CASM3C Assay for Low-density lipoprotein receptor (LDLR) Biomarker Activity (AID 2283045); details: primary human coronary artery smooth muscle cells; actives raise or lower the signal;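 also: LDLR protein level on the cell surface quantified by ELISA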
[15] = read-out: Monocyte Chemoattractant Protein-1 (MCP1), CCL2 (gene 6347); assay: BSK_CASM3C_MCP1: BioMAP Diversity Plus: CASM3C Assay for Monocyte Chemoattractant Protein-1 (MCP1) Biomarker Activity (AID 2283046); details: primary human coronary artery smooth muscle cells; actives raise or lower the signal;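 also: MCP-1 level quantified by ELISA 24 h after dosing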
[16] = BSK_CASM3C_Proliferation: Cell Proliferation Assessment in the BioMAP Diversity Plus: CASM3C Assay (AID 2283047); details: primary human coronary artery smooth muscle cells;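 also: sulforhodamine B total protein stain as relative cell number at 560 nm; sub-confluent cells exposed 48 h before staining; fitted both ways against DMSO so gain or loss of cell number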
[17] = read-out: Monokine induced gamma interferon (MIG), CXCL9 (gene 4283); assay: BSK_CASM3C_MIG: BioMAP Diversity Plus: CASM3C Assay for Monokine induced gamma interferon (MIG) Biomarker Activity (AID 2283048); details: primary human coronary artery smooth muscle cells; actives raise or lower the signal
[18] = read-out: serum amyloid A (SAA), SAA1 (gene 6288); assay: BSK_CASM3C_SAA: BioMAP Diversity Plus: CASM3C Assay for serum amyloid A (SAA) Biomarker Activity (AID 2283049); details: primary human coronary artery smooth muscle cells; actives raise or lower the signal;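 also: SAA protein level quantified by ELISA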
[19] = read-out: urokinase plasminogen activator (uPA), PLAU (gene 5328); assay: BSK_BE3C_uPA: BioMAP Diversity Plus: BE3C Assay for urokinase plasminogen activator (uPA) Biomarker Activity (AID 2283038); details: primary human bronchial epithelial cells; actives raise or lower the signal
Procedure, shortened: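 Human primary bronchial epithelial cells were exposed to chemical for 24 h, then uPA levels were measured by ELISA. Responses were fitted bidirectionally against DMSO as negative control and baseline. Parallel SRB staining of total protein gauged overt cytotoxicity.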

[20] = read-out: Transforming growth factor beta 1 (TGFb1), TGFB1 (gene 7040); assay: BSK_BE3C_TGFb1: BioMAP Diversity Plus: BE3C Assay for Transforming growth factor beta 1 (TGFb1) Biomarker Activity (AID 2283036;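 also: TGF-b1 protein level measured by ELISA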); details: primary human bronchial epithelial cells; actives raise or lower the signal
Procedure, shortened: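 Read-out: ELISA for TGF-b1 in primary human bronchial epithelial cultures, 24 h post-dose. Bidirectional curve fitting vs DMSO control; gain or loss of signal both scored.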

Measured: AC50

C=CC(=O)OCC(F)(F)C(F)(F)C(F)(F)C(F)(F)COC(=O)C=C
inactive: [2] | [7] | [8] | [9] | [10] | [11] | [12] | [14]
active: [1] 57.8 µM and 55.1 µM | [2] 9.64 µM | [3] 40.4 µM and 42.4 µM | [4] 25.5 µM and 24 µM | [5] 45.1 µM and 45.8 µM | [6] 44.1 µM and 46.5 µM | [8] 21.5 µM | [9] 7.96 µM | [10] 8.82 µM | [12] 17.8 µM | [13] 34.9 µM and 30 µM | [14] 12.2 µM | [15] 45.8 µM and 44 µM | [16] 18.9 µM and 31.4 µM | [17] 28.6 µM and 31 µM | [18] 22.9 µM and 16.1 µM

Cc1ccc(S(=O)(=O)OCC(F)(F)C(F)(F)C(F)(F)C(F)(F)C(F)(F)C(F)F)cc1
active: [1] 46 µM
inactive: [1] | [2] | [3] | [4] | [5] | [6] | [7] | [19] | [8] | [9] | [10] | [11] | [12] | [13] | [14] | [15] | [16] | [17] | [18]

FC1CC(F)(F)C(F)(F)C1(F)F (stereo not drawn)
inactive: [1] | [2] | [3] | [4] | [5] | [6] | [7] | [19] | [8] | [9] | [10] | [11] | [12] | [13] | [14] | [15] | [16] | [17] | [18]

CCN(CC)c1ccc2c(C)cc(=O)oc2c1
active: [14] 31.3 µM
inactive: [1] | [2] | [3] | [4] | [5] | [6] | [20] | [7] | [8] | [9] | [10] | [11] | [12] | [13] | [15] | [16] | [17] | [18]

O=C(O)C(F)(F)C(F)(F)C(F)(F)C(F)(F)C(F)(F)C(F)(F)C(F)(F)C(F)(F)C(F)(F)C(F)(F)C(F)(F)C(F)(F)C(F)(F)F
active: [2] 0.932 µM | [15] 33.9 nM
inactive: [1] | [2] | [3] | [4] | [5] | [6] | [7] | [8] | [9] | [10] | [11] | [12] | [13] | [14] | [15] | [16] | [17] | [18]

O=C(O)C(F)(F)C(F)(F)C(F)(F)C(F)(F)C(F)(F)C(F)(F)C(F)(F)C(F)(F)Cl
inactive: [1] | [2] | [4] | [9] | [11] | [12] | [13] | [14] | [15] | [16] | [17] | [18]
active: [3] 18.2 µM and 17.6 µM | [4] 56.8 µM | [5] 18.3 µM and 17.9 µM | [6] 46.6 µM and 46.5 µM | [7] 18 µM and 12.2 µM | [19] 45.7 µM and 45.8 µM | [8] 48.6 µM and 44.4 µM | [10] 30 µM and 20.4 µM

O=P(O)(O)OCCC(F)(F)C(F)(F)C(F)(F)C(F)(F)C(F)(F)C(F)(F)F
inactive: [1] | [2] | [3] | [4] | [5] | [6] | [7] | [8] | [9] | [10] | [11] | [12] | [13] | [14] | [15] | [16] | [17] | [18]
active: [4] 6.01 µM | [10] 3.64 µM | [15] 258 nM | [18] 457 nM

CCc1c(Br)c(Br)c(Br)c(Br)c1Br
inactive: [1] | [2] | [3] | [4] | [5] | [6] | [20] | [7] | [19] | [8] | [9] | [10] | [11] | [12] | [13] | [14] | [15] | [16] | [17] | [18]

N=C(N)C(F)(F)C(F)(F)C(F)(F)C(F)(F)C(F)(F)C(F)(F)C(F)(F)F
inactive: [1] | [2] | [3] | [5] | [6] | [7] | [19] | [8] | [9] | [10] | [11] | [12] | [13] | [14] | [15] | [16] | [17] | [18]
active: [3] 43.1 µM | [4] 21.1 µM and 44.1 µM | [5] 48.6 µM | [12] 30 µM | [14] 27.1 µM | [16] 46.1 µM
